Results published in PubChem BioAssay (EPA / NIEHS).
Results filed as inconclusive are left out. Calls of active or inactive are those of the source. Rule for the calls, unless noted: active = hit-call score of the fitted dose curve at least 0.9, where 1 is the maximum; inactive = score below 0.9.

Key:
[1] = ATG_BRE_CIS: Attagene CIS-FACTORIAL HepG2 Assay for human Bone Morphogenetic Protein (BMP) Response Element (BRE) (AID 2282933); conditions: HepG2 BMP response element reporter, Attagene transcription factor profiling; actives raise or lower the signal
Procedure, shortened: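 Gain- or loss-of-signal was derived by bidirectional fitting against DMSO controls. The signal came from reporter mRNA, measured by RT-PCR and capillary electrophoresis, in HepG2 cells transiently carrying multiple reporter units and dosed for 24 h.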

[2] = ATG_E_Box_CIS: Attagene CIS-FACTORIAL HepG2 Assay for human Enhancer Box (E-box) (AID 2282936); conditions: HepG2 E-box cis-reporter transcription, actives raise or lower the signal
Procedure, shortened: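 First, HepG2 cells receive multiple cis-regulated reporter constructs by transient transfection. Next, chemicals are applied for 24 h. Finally, reporter mRNA is quantified via RT-PCR and capillary electrophoresis, with DMSO as baseline.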

[3] = ATG_FoxO_CIS: Attagene CIS-FACTORIAL HepG2 Assay for human Forkhead box O (FoxO) (AID 2282943); conditions: HepG2 Attagene cis-reporter, FoxO element, mRNA; actives raise or lower the signal
Procedure, shortened: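 Transfected HepG2 reporter cells exposed to test chemical for 24 h; reporter RNA measured by reverse transcription, PCR and fluorescent capillary electrophoresis; curves fitted for increases and decreases against DMSO.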

[4] = ATG_GRE_CIS: Attagene CIS-FACTORIAL HepG2 Assay for human Glucocorticoid Response Elements (GRE) (AID 2282947); conditions: HepG2 GRE cis-reporter, Attagene multiplex mRNA; actives raise or lower the signal
Procedure, shortened: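 Endogenous transcription factor activity is read through cis-element reporter constructs transiently transfected into HepG2 cells. After 24 h treatment, labelled RT-PCR products are resolved by capillary electrophoresis; DMSO sets baseline for bidirectional curve fitting.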

[5] = ATG_PBREM_CIS: Attagene CIS-FACTORIAL HepG2 Assay for human Phenobarbital-responsive Enhancer Module (PBREM) (AID 2282955); conditions: HepG2 PBREM cis-reporter, Attagene multiplexed transcription; actives raise or lower the signal
Procedure, shortened: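 Fluorescence of labelled reporter cDNA fragments, resolved by capillary electrophoresis, gives mRNA induction in transfected HepG2 cells treated for 24 h; DMSO serves as negative control and baseline.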

[6] = ATG_PPRE_CIS: Attagene CIS-FACTORIAL HepG2 Assay for human Peroxisome Proliferator-activated Response Element (PPRE) (AID 2282958); conditions: HepG2 PPRE cis-element reporter, Attagene transcription factor profiling; actives raise or lower the signal
Procedure, shortened: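 Cells are first transfected transiently with the multiplexed reporter library, then dosed for 24 h. Total RNA is reverse-transcribed, amplified, fluorescently end-labeled and HpaI-cut before capillary electrophoresis; activity is fitted bidirectionally against DMSO controls.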

[7] = ATG_Sox_CIS: Attagene CIS-FACTORIAL HepG2 Assay for human SRY-box transcription factor (SOX) (AID 2282960); conditions: HepG2 Attagene cis-factorial SOX reporter, mRNA; actives raise or lower the signal
Procedure, shortened: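 Transient MRTU transfection of HepG2; 24 h compound incubation; TriZol RNA, oligo(dT) RT, PCR, 6-FAM primer extension, HpaI cut, CE. Bidirectional fit, DMSO = baseline.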

[8] = ATG_M_06_TRANS: Attagene TRANS-FACTORIAL HepG2 Assay for M06 Transcription Factor (Internal Marker) (AID 2282983; active = hit-call score of the fitted dose curve at least 0.9, where 1 is the maximum;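 note: reporter transcript level by RT-PCR then capillary electrophoresis fluorescence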); conditions: HepG2 Attagene TRANS M06 internal marker reporter
Procedure, shortened: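 Cells: HepG2, transient multi-reporter transfection. Exposure: 24 h. Detection: RT-PCR, 6-FAM labelling, HpaI digestion (2 h, 37 °C), capillary electrophoresis. Baseline: DMSO.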

[9] = biological target: Nuclear respiratory factor 1 (Homo sapiens) (UniProt Q16656); experiment: ATG_NRF1_CIS: Attagene CIS-FACTORIAL HepG2 Assay for human Nuclear Respiratory Factor 1 (NRF1) Orphan Gene (AID 2282987); conditions: HepG2 NRF1 cis-element reporter, Attagene multiplex; actives raise or lower the signal
Procedure, shortened: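 Fluorescence intensity of labelled reporter cDNA fragments, resolved by capillary electrophoresis, served as readout for NRF1 cis-element activity. Transiently transfected HepG2 cells were dosed for 24 hours; activity in either direction was fitted against DMSO negative control.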

[10] = ATG_NFI_CIS: Attagene CIS-FACTORIAL HepG2 Assay for human Nuclear Factor I (NFI) (AID 2282989); conditions: HepG2 cis-regulatory reporter, NFI response element transcription; actives raise or lower the signal
Procedure, shortened: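 After transient transfection of HepG2 with cis-promoter reporter constructs and 24 h dosing, RNA is reverse-transcribed, amplified, 6-FAM end-labelled and HpaI-digested before capillary analysis. Bidirectional curve fitting against DMSO.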

[11] = biological target: Retinoic acid receptor RXR-alpha (Homo sapiens) (UniProt P19793); experiment: ATG_RXRa_TRANS: Attagene TRANS-FACTORIAL HepG2 Assay for human Retinoid X Receptor alpha (RXRa) (AID 2283012; active = hit-call score of the fitted dose curve at least 0.9, where 1 is the maximum)
Procedure, shortened: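 Cells (HepG2) carried transiently transfected GAL4-responsive reporter units. Following a 24 h chemical incubation, reporter mRNA induction was read via RT-PCR fragment analysis; DMSO served as negative control and baseline.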

[12] = biological target: Cellular tumor antigen p53 (Homo sapiens) (UniProt P04637); experiment: TOX21_p53_BLA_p3_ratio: Tox21 HCT-116 p53 Agonism Beta-lactamase Assay, Ratio, Phase 3 (AID 2283596; active = hit-call score of the fitted dose curve at least 0.9, where 1 is the maximum)
Procedure, shortened: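 HCT116 p53-bla cells (4000/well) given compound in DMSO (217-fold dilution) after 5 h, incubated 16 h at 37C. CCF4-AM substrate 2 h at room temperature; 460/530 nm emission ratio, gain fitted against DMSO.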

[13] = biological target: Cellular tumor antigen p53 (Homo sapiens) (UniProt P04637); experiment: TOX21_p53_BLA_p5_ratio: Tox21 HCT-116 p53 Agonism Beta-lactamase Assay, Ratio, Phase 5 (AID 2283599; active = hit-call score of the fitted dose curve at least 0.9, where 1 is the maximum)
Procedure, shortened: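 HCT-116 p53-bla cells (4000/well) plated 5 h, dosed with compound (217-fold DMSO dilution) for 16 h at 37 C; CCF4-AM substrate 2 h at room temperature. Activity is the 460/530 nm emission ratio (405 nm excitation), fitted in gain-of-signal direction versus DMSO.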

[14] = biological target: Cellular tumor antigen p53 (Homo sapiens) (UniProt P04637); experiment: TOX21_p53_BLA_p4_ratio: Tox21 HCT-116 p53 Agonism Beta-lactamase Assay, Ratio, Phase 4 (AID 2283601; active = hit-call score of the fitted dose curve at least 0.9, where 1 is the maximum)
Procedure, shortened: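 HCT-116 p53 beta-lactamase reporter cells (4000/well) preincubated 5 h, then compound (217-fold dilution of DMSO stock) for 16 h at 37C. CCF4-AM substrate added 2 h at room temperature; 460/530 nm emission ratio fitted upward versus DMSO.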

[15] = biological target: X-box-binding protein 1 (Homo sapiens) (UniProt P17861); experiment: ATG_Xbp1_CIS: Attagene CIS-FACTORIAL HepG2 Assay for human X-box Binding Protein 1 (XBP1) (AID 2282972); conditions: HepG2 XBP1 cis-element reporter, Attagene multiplex; actives raise or lower the signal
Procedure, shortened: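 HepG2, transient MRTU transfection (cis-promoter driven), 24 h compound exposure. Total RNA → oligo(dT) RT → PCR → 6-FAM labeling → HpaI cut → CE. Bidirectional fit vs DMSO.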

[16] = biological target: Hepatocyte nuclear factor 4-alpha (Homo sapiens) (UniProt P41235); experiment: ATG_HNF4a_TRANS: Attagene TRANS-FACTORIAL HepG2 Assay for human Hepatocyte Nuclear Factor 4 alpha (HNF4a) (AID 2282982; active = hit-call score of the fitted dose curve at least 0.9, where 1 is the maximum); conditions: HepG2 HNF4a transactivation reporter, mRNA readout
Procedure, shortened: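 Gain-of-signal mRNA induction, relative to DMSO vehicle, was read after 24 h compound treatment of HepG2 cells bearing transfected GAL4-UAS reporters. Detection used RT-PCR, 6-FAM primer extension and capillary electrophoresis.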

[17] = biological target: Nuclear receptor subfamily 1 group I member 2 (Homo sapiens) (UniProt O75469); experiment: ATG_PXR_TRANS: Attagene TRANS-FACTORIAL HepG2 Assay for human Pregnane X Receptor (PXR) (AID 2283008; active = hit-call score of the fitted dose curve at least 0.9, where 1 is the maximum)
Procedure, shortened: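 Read-out is fluorescence of labelled reporter cDNA fragments separated by capillary electrophoresis after RT-PCR and HpaI digestion. Source: HepG2 cells carrying PXR-GAL4/UAS reporter constructs, treated 24 h; activity fitted upward relative to DMSO.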

[18] = ATG_SREBP_CIS: Attagene CIS-FACTORIAL HepG2 Assay for human Sterol Regulatory Element Binding (SREBP) (AID 2282962); conditions: HepG2 Attagene cis-factorial SREBP reporter, mRNA; actives raise or lower the signal
Procedure, shortened: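 Transfected HepG2 (cis-regulated reporter library, endogenous TFs) → compound 24 h → total RNA → oligo(dT) RT → reporter-specific PCR → FAM primer extension, HpaI cut → CE fluorescence. Fit bidirectional vs DMSO.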

[19] = biological target: Peroxisome proliferator-activated receptor gamma (Homo sapiens) (UniProt P37231); experiment: ATG_PPARg_TRANS: Attagene TRANS-FACTORIAL HepG2 Assay for human Peroxisome Proliferator-activated Receptor-gamma (PPARg) (AID 2283007; active = hit-call score of the fitted dose curve at least 0.9, where 1 is the maximum)
Procedure, shortened: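 A TRANS-format multiplexed reporter assay measures activity of an exogenous chimeric NR-Gal4 protein in HepG2 cells. After 24 h of chemical exposure, reporter transcripts are amplified, fluorescently labelled and sized by capillary electrophoresis, with gain of signal scored against DMSO.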

[20] = biological target: human Retinoid X Receptor beta (RXRb), RXRB (gene 6257) (UniProt P28702); experiment: ATG_RXRb_TRANS: Attagene TRANS-FACTORIAL HepG2 Assay for human Retinoid X Receptor beta (RXRb) (AID 2283013; active = hit-call score of the fitted dose curve at least 0.9, where 1 is the maximum)
Procedure, shortened: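 Multiplexed TRANS reporter assay in HepG2; 24 h dosing; reporter mRNA by RT-PCR/CE fluorescence; gain-of-signal relative to DMSO.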

Measured: AC50

Sequence of X-box-binding protein 1 (Homo sapiens) (P17861 whole entry, looked up): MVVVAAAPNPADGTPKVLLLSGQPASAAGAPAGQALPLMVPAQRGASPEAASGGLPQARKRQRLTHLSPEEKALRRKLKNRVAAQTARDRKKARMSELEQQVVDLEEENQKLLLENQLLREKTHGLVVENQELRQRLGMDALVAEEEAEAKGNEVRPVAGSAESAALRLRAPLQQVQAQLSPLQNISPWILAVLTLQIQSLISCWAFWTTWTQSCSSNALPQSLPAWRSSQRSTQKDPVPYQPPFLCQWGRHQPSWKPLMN
Sequence of Nuclear respiratory factor 1 (Homo sapiens) (Q16656 whole entry, looked up, the tested form may be a part): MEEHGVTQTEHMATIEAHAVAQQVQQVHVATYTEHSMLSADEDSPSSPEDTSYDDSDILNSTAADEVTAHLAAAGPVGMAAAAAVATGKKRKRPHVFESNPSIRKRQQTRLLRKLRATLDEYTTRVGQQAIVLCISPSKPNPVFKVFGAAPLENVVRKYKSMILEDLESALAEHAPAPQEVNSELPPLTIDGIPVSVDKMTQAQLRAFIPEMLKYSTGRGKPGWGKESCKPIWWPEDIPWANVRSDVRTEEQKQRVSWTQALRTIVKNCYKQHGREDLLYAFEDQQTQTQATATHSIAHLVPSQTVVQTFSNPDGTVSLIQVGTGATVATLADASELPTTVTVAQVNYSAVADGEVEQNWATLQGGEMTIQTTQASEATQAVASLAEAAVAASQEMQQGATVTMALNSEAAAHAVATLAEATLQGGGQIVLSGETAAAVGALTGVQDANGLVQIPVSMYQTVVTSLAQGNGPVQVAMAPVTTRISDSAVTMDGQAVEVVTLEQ
Sequence of Cellular tumor antigen p53 (Homo sapiens) (P04637 whole entry, looked up): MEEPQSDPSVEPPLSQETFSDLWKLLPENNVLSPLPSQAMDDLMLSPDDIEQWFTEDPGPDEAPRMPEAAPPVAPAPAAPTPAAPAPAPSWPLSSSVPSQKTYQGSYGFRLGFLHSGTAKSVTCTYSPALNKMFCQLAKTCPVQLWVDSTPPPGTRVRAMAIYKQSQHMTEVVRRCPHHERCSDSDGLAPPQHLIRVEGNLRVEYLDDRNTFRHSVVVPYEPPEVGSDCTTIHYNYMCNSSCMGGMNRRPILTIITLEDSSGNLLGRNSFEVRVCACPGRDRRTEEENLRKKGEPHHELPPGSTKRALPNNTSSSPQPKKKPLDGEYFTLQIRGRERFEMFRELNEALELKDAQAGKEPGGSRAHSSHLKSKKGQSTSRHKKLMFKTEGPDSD
Sequence of Nuclear receptor subfamily 1 group I member 2 (Homo sapiens) (O75469 whole entry, looked up, the tested form may be a part): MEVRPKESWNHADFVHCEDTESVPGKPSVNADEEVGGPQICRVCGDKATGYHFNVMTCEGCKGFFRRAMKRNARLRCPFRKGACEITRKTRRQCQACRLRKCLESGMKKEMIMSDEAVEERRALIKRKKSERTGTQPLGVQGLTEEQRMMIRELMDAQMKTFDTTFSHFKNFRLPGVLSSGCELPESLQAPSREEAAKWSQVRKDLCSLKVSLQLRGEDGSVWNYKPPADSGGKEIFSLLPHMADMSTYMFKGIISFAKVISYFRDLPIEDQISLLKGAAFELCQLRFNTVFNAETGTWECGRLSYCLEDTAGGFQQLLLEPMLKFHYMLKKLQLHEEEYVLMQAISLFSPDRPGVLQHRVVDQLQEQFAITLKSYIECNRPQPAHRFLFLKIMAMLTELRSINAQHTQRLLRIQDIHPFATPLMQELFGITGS
Sequence of Hepatocyte nuclear factor 4-alpha (Homo sapiens) (P41235 whole entry, looked up, the tested form may be a part): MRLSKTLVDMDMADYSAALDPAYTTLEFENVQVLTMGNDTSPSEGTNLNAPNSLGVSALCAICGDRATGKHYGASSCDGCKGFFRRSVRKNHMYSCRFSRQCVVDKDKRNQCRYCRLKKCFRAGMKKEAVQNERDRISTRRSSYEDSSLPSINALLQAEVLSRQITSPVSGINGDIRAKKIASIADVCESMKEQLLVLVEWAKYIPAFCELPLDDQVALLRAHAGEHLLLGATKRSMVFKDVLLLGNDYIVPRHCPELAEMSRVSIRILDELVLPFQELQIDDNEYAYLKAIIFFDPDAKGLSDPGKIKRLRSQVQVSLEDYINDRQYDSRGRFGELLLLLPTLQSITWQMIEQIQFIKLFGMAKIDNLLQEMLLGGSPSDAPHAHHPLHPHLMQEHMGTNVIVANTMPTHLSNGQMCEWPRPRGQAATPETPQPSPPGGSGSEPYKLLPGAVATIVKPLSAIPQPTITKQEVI
Sequence of Peroxisome proliferator-activated receptor gamma (Homo sapiens) (P37231 whole entry, looked up, the tested form may be a part): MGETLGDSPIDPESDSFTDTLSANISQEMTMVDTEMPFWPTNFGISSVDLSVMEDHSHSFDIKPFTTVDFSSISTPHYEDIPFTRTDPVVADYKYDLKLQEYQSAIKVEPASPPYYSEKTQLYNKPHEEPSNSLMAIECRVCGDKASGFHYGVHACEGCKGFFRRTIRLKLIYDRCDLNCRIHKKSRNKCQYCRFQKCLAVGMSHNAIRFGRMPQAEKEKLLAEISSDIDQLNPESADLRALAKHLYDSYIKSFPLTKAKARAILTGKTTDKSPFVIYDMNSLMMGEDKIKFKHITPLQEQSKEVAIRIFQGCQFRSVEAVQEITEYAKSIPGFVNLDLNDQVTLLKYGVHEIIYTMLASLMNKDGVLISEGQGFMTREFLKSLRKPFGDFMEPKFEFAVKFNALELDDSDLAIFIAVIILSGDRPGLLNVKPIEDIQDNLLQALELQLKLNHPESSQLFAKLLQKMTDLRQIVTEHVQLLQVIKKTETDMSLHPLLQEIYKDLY
Sequence of Retinoic acid receptor RXR-alpha (Homo sapiens) (P19793 whole entry, looked up, the tested form may be a part): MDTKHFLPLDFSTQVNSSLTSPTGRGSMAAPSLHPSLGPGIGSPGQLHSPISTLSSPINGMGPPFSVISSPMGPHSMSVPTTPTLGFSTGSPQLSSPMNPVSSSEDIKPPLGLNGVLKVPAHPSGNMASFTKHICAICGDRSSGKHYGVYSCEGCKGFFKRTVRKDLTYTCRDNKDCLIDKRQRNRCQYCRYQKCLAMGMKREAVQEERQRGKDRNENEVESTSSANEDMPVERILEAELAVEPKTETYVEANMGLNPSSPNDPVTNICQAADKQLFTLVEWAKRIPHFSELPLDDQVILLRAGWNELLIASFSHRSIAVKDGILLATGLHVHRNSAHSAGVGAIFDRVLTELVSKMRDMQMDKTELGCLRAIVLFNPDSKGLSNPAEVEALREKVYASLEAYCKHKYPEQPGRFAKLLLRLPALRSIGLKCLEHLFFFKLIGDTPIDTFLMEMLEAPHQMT
Sequence of human Retinoid X Receptor beta (RXRb), RXRB (gene 6257) (P28702 whole entry, looked up): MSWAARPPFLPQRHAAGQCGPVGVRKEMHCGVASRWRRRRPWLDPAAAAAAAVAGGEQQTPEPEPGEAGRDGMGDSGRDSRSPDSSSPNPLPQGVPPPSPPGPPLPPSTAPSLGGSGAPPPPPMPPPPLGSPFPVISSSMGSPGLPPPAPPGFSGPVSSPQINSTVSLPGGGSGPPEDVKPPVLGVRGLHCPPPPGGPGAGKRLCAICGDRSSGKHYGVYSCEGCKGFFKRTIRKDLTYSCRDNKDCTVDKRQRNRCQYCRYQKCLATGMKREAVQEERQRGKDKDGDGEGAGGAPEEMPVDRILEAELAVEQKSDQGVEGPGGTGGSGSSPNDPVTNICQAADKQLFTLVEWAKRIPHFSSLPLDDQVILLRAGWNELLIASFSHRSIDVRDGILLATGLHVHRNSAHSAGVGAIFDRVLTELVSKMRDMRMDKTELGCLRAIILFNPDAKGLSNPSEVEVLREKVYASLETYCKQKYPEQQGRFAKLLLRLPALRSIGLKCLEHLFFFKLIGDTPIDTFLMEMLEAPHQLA

N#CCCCCC#N
not listed: [15] | [16] | [17] | [18] | [19] | [20]
inactive: all other assays above

CN(C)N
inactive: [1] | [2] | [4] | [6] | [15] | [16] | [8] | [9] | [11] | [13] | [14]

COc1ncc(F)c2nc(S(=O)(=O)Nc3c(F)cccc3F)nn12
not listed: [6] | [8] | [12] | [13] | [14] | [18] | [19] | [20]
inactive: all other assays above

CC(C)(O)C#N
active: [20] 78.5 µM
not listed: [2] | [4] | [6] | [11] | [15]
inactive: all other assays above

CCOP(O)OCC
not listed: [7] | [12] | [13] | [14] | [15] | [17] | [20]
inactive: all other assays above

COc1ccc(CO)cc1
not listed: [5] | [9] | [14] | [17] | [18] | [19]
inactive: all other assays above

CCC(=O)c1ccc(Cl)cc1
not listed: [2] | [12] | [13] | [14] | [19]
inactive: all other assays above

O=[N+]([O-])O.O=[N+]([O-])O.[Cd]
inactive: [1] | [2] | [3] | [4] | [18] | [16] | [8] | [19] | [11]
active: [7] 1.31 µM | [15] 1.43 µM | [9] 4.62 µM | [10] 2.18 µM

C#CC1(O)CCCCC1
inactive: [1] | [2] | [3] | [18] | [15] | [8] | [20] | [12] | [13] | [14]

CNC(=N[N+](=O)[O-])NCC1CCOC1 (stereo not drawn)
inactive: [1] | [2] | [4] | [5] | [7] | [15] | [8] | [9] | [12] | [13] | [14]
